Our source for the total cell number values is the supplement of paper PMC6135742.

Structures are written as SMILES. Where a name gives a salt, the structure may show the parent alone. Whole data set: some 2,600 compounds, median “total cell number (DAPI+ nuclei) relative to DMSO vehicle control” near -1.4, cut for the lowest 2% near -23. For the sample, the lowest values were picked, then their nearest neighbours and some compounds at random.

For this test, the system named is jimpy (Plp1 jimpy) mouse iPSC-derived oligodendrocyte progenitor cells. In words: total cell number (DAPI+ nuclei) relative to DMSO vehicle control (SDs above negative control mean); higher = more surviving cells. The settings on record: 10 µM; 3 days. Here is the method: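 Primary phenotypic screen of >3,000 bioactive compounds (Selleck L1700 and Sigma LO1280 libraries) at a single dose of 10 µM. Compounds were added to jimpy (Plp1 mutant) mouse iPSC-derived OPCs at the start of thyroid hormone-induced oligodendrocyte differentiation, one well per compound in 384-well plates. After 3 days cells were stained for MBP, Sox10 and DAPI and imaged with an Operetta system. MBP+ oligodendrocyte number and total cell number were expressed as the number of SDs above the mean of the DMSO negative control on the same plate (n=16 control wells per plate). Hits were defined as >=4 SD for oligodendrocytes and >=2 SD for total cells.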
Regarding `Nc1nccc2c1ncn2C1C=C(CO)C(O)C1O` (stereo not given) [3-Deazaneplanocin A (DZNeP)], the total cell number is -9.16. The molecule `CN(C)C[C@H](O)Cn1c2ccc(Br)cc2c2cc(Br)ccc21` (racemic) [Wiskostatin] returned a total cell number of -4.17. `Nc1n[n+]([O-])c2ccccc2[n+]1[O-]` [Tirapazamine] came in with a total cell number of -6.5.

Molecule `COc1ccc2[nH]c([S@@+]([O-])Cc3ncc(C)c(OC)c3C)nc2c1` [Esomeprazole magnesium dihydrate] came in with a total cell number of -0.604. For the molecule `COc1ccc2[nH]c([S+]([O-])Cc3ncc(C)c(OC)c3C)nc2c1` (stereo not given) [Omeprazole], the total cell number was determined as 5.38.

In turn, `COc1c(C)cnc(Cn2cnc3c(Cl)nc(N)nc32)c1C` gave a total cell number of -26.3. For the molecule `COc1ccc2[nH]c([S@@+]([O-])Cc3ncc(C)c(OC)c3C)nc2c1` [Esomeprazole Sodium], the total cell number came to 1.8.

Molecule `CC(C)(C)C(=O)Oc1ccc(S(=O)(=O)Nc2ccccc2C(=O)NCC(=O)O)cc1` [Sivelestat sodium salt hydrate] returned a total cell number of 0.0346. `OCCN1CCN(CC/C=C2/c3ccccc3Sc3ccc(C(F)(F)F)cc32)CC1` [cis-(Z)-Flupenthixol dihydrochloride]: the total cell number is -7.96.

Molecule `CN(C)CCN1C(=O)c2cccc3cc(N)cc(c23)C1=O` [Amonafide] displayed a total cell number of -24. In turn, `O=C(CCCCCN1C(=O)c2cccc3cccc(c23)C1=O)NO` [Scriptaid] registered a total cell number of -6.21. Molecule `CC(NC(=O)c1ccccc1/N=C/c1c(O)ccc2ccccc12)c1ccccc1` (stereo not given) [Sirtinol] yielded a total cell number of -0.73. Turning to `CCC(=O)O[C@]1(C(=O)CCl)[C@@H](C)C[C@H]2[C@@H]3C[C@H](F)C4=CC(=O)C=C[C@]4(C)[C@@]3(F)[C@@H](O)C[C@@]21C` [Halobetasol Propionate], the total cell number came to 10.4.

Molecule `O=C(O)CC[C@H]1CC[C@@](c2cc(F)ccc2F)(S(=O)(=O)c2ccc(Cl)cc2)CC1` gave a total cell number of 0.0291. Then `CC(C)(C)c1cnc(CSc2cnc(NC(=O)C3CCNCC3)s2)o1`, with -22.9; and `Nc1ncnc2c1nc(Br)n2C1OC2COP(=O)(O)O[C@@H]2C1O` (stereo not given in full) [8-Bromo-cAMP sodium], with -0.722.

As to `CC(C)[C@H]1C(=O)N[C@@H](CCCNC(=N)N)C(=O)NCC(=O)N[C@@H](CC(=O)O)C(=O)N[C@H](Cc2ccccc2)C(=O)N1C` [Cilengitide], the total cell number came to 1.19. Take `COc1cc(Nc2c(C#N)cnc3cc(OCCCN4CCN(C)CC4)c(OC)cc23)c(Cl)cc1Cl` [Bosutinib (SKI-606)]: the total cell number was -26.4.

Molecule `COc1cc(Nc2c(C#N)cnc3cc(OCCCN4CCN(C)CC4)c(OC)cc23)c(Cl)cc1Cl` [Bosutinib] came in with a total cell number of -10.5. `COc1cc(C(=O)OCCCN2CCCN(CCCOC(=O)c3cc(OC)c(OC)c(OC)c3)CC2)cc(OC)c1OC` [Dilazep hydrochloride] had a total cell number of -5.8.
